This is a sample that favours compounds with a hit; in the whole collection about 4.2% have one here.
TIM10 inh = TIM10 yeast growth inhibition | inhibition, % at 10 µM | actives 1.4% (n = 330,000) | S. cerevisiae TIM10 strain growth, BacTiter-Glo luminescence, 24 h | AID 463195;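 active means inhibition of 40% or more at the single tested concentration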;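 further: wild-type TIM10 isogenic control strain grown at permissive 25 °C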
NALP3 yeast inh = inhibitors of NALP3 inflammasome in yeast; actives 0.39% (n = 330,000); inhibition, % at 10 µM; Yeast reconstituted NLRP3/ASC/caspase-1, beta-gal luminescence, 24 h;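 active means inhibition of 50% or more; inactive means inhibition below 50%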;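 further: plate controls were induced DMSO wells for no effect and uninduced yeast grown without galactose for full effect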
PfHsp90 set2 = reduces growth (ATP signal) of yeast expressing P. falciparum Hsp90 | actives 0.32% (n = 310,000) | S. cerevisiae expressing PfHsp90, BacTiter-Glo ATP, 48 h; yeast lacking PDR1 and PDR3 efflux regulators | inhibition, % at 9.4 µM | AID 504621;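 active means every replicate shows inhibition above about 80%, whatever the replicate mean, limit read from the data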;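 further: 0% = DMSO neutral controls and 100% = 20 µM radicicol positive controls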
tim23-1 inh = tim23-1 yeast growth inhibition; actives 1.3% (n = 330,000); S. cerevisiae tim23-1 growth, BacTiter-Glo luminescence, 24 h; inhibition, % at 20 µM;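 active means growth inhibition of the mutant yeast at or above 50%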;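 further: temperature-sensitive mutant grown at 25 °C; plate controls were DMSO-treated mutant yeast for no effect and medium wells lacking yeast for full effect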
tim10-1 inh = tim10-1 yeast growth inhibition; inhibition, % at 20 µM; AID 463190; actives 2.2% (n = 330,000); S. cerevisiae tim10-1 ts strain growth, BacTiter-Glo, 24 h;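 active means inhibition of at least 40%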;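 further: mutant grown at 25 °C; 0% = DMSO wells with yeast and 100% = wells holding no yeast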
NALP1 yeast inh = NALP1 inhibition; S. cerevisiae NALP1/ASC/caspase-1 growth, X-gal OD620, 72 h; inhibition, % at 10 µM; actives 0.61% (n = 280,000); in the data active means inhibition mostly above about 24%, no sharp cut-off; inactive means mostly below about 32%
NALP3 yeast conf = confirmation of NALP3 inhibitors in yeast. shares compounds with NALP3 yeast inh. inhibition, % at 10 µM. AID 435006. actives 81% (n = 1,300). yeast expressing human NALP3, luminescence; in the data active means inhibition above about 48%
Casp1-ASC yeast = counter-screen for NALP3 inhibitors: yeast caspase-1-ASC; shares compounds with NALP3 yeast inh; yeast expressing Caspase-1-ASC, luminescence counter screen; inhibition, % at 10 µM; actives 66% (n = 1,000); AID 488784
NALP3 retest = retest-confirmed inhibitor of NALP3 in yeast. shares compounds with NALP3 yeast inh. yeast expressing human NALP3, luminescence read-out. inhibition, % at 10 µM. actives 53% (n = 1,000). AID 488794
Starred values were filed as active, the others as inactive; . = not tested or not shown. Unless noted, no stated cut-off is given here; in the data, active means inhibition above about 50%; inactive means the rest.

SMILES	TIM10 inh	NALP3 yeast inh	PfHsp90 set2	tim23-1 inh	tim10-1 inh	NALP1 yeast inh	NALP3 yeast conf	Casp1-ASC yeast	NALP3 retest
CC1CCN(CC(=O)c2cccc(C(F)(F)F)c2)CC1	-5	11	-12	11	19	6	.	.	.
C[C@]12CCC(=O)C[C@H]1CC[C@@H]1[C@@H]2CC[C@]2(C)C(=O)CC[C@@H]12	7	66*	30	29	13	.	70*	61*	49
C[C@]12CCC3C(CC[C@H]4C[C@H](O)CC[C@]34C)C1CC(=O)[C@@H]2O (stereo partly drawn)	-19	49	-14	22	-5	.	.	.	.
CN(C)C(Cc1ccccc1)C(=O)c1ccc(-c2ccccc2)cc1 (stereo not drawn)	-18	56*	-22	22	29	27	67*	55*	62*
CC1=C(O)C(=O)C=C2C1=CC=C1C2(C)CCC2(C)C3CC(C)(C(=O)O)CCC3(C)CCC12C (stereo not drawn)	.	.	125*	.	.	.	.	.	.
O/N=C1/C(=C\c2ccccc2)N2CCC1CC2	-12	6	.	18	13	22	.	.	.
CCC(=NCc1ccco1)c1c(O)n(C)c(=O)n(C)c1=O	-17	3	-18	-11	1	.	.	.	.
CC1OC(OC2C=C3CCC4C(CCC5(C)C(c6ccc(=O)oc6)CCC45O)C3(C)CC2)C(O)C(OC2OC(CO)C(O)C(O)C2O)C1O (stereo not drawn)	.	.	11	.	.	.	.	.	.
CC(=O)O[C@H]1CC[C@@]2(C)C(=CC[C@@H]3[C@@H]2CC[C@]2(C)C(=O)CC[C@@H]32)C1	-125	58*	39	7	-31	.	59*	59*	40
CC[C@]12CC[C@H](O)CC1=CCC1C2CC[C@]2(C)C(=O)CCC12 (stereo partly drawn)	-21	67*	.	-60	-16	.	60*	.	.
O=C(c1ccccc1)C(Cc1ccccc1)N1CCOCC1 (stereo not drawn)	.	.	-1	.	.	.	.	.	.
CCCC(CCC)C(=O)OC[N+](C)(C)CCOC(=O)C(O)(c1ccccc1)C1CCCC1 (stereo not drawn)	12	7	-12	-11	1	28*	.	.	.
CCOC(=O)C1=C(N)OC2=C(C(=O)CCC2)[C@]12C(=O)N(CC(N)=O)c1ccccc12	9	-10	8	-2	-10	36*	.	.	.
CC(=O)Nc1nc(CCl)cs1	-5	14	-16	12	5	-25	.	.	.
CC(=O)N1N=C2C3CCN(CC3)C2C1c1ccccc1 (stereo not drawn)	0	12	-17	-12	-10	10	.	.	.
CCCCCCCCCCCCCCCC[N+](C)(C)C	29	60*	109*	44	-15	.	53*	55*	59*
Cc1c(-c2cccc(Cl)c2)nc2ccccc2c1C(=O)N1CCC2(CC1)OCCO2	23	77*	-5	28	26	19	45	21	13
C[C@]12CC[C@@H](O)C[C@@H]1CC[C@@H]1[C@@H]2CC[C@]2(C)C(=O)CC[C@@H]12	-21	56*	4	37	22	21	67*	60*	61*
Cc1cc2oc(=O)cc(-c3cc4ccccc4o3)c2cc1OC(=O)N(C)C	-8	13	-4	24	29	22	.	.	.
CCN(CCNc1ccc([N+](=O)[O-])c2cccnc12)S(=O)(=O)c1ccccc1	3	1	-35	-8	1	16	.	.	.
Cc1cc(OC(=O)CCCNC(=O)OC(C)(C)C)c2c3c(c(=O)oc2c1)CCC3	29	-15	.	4	22	6	.	.	.
O=C(c1ccc2c(c1)ncn2-c1ccc(F)cc1F)N1CCC2(CC1)OCCO2	-4	12	-6	17	11	5	.	.	.
CN(C)C(=S)SSC(=S)N(C)C	.	.	108*	.	.	64*	.	.	.
O=c1c2ccccc2[nH]c(=S)n1-c1ccc(Br)cc1	-6	25	-66	14	4	33*	.	.	.
O=c1c2cc(Br)ccc2[nH]c(=S)n1-c1ccccc1	9	2	-5	-28	15	-4	.	.	.
SMILES	TIM10 inh	NALP3 yeast inh	PfHsp90 set2	tim23-1 inh	tim10-1 inh	NALP1 yeast inh	NALP3 yeast conf	Casp1-ASC yeast	NALP3 retest
C[C@H](O)[C@H]1CC[C@H]2[C@@H]3CCC4=CC(=O)CC[C@]4(C)[C@H]3CC[C@]12C	-93	52*	41	13	-28	32	73*	42	40
COC(=O)C1=C(c2ccc(F)cc2OCc2ccccc2)C[C@@H]2CC[C@H]1N2C(=O)NCCCOC(C)C	2	5	20	22	19	.	.	.	.
C[C@]12CCC3C(CC[C@H]4CC(=O)CC[C@]34C)C1CCC2=O (stereo partly drawn)	-44	61*	-5	-24	-41	.	56*	.	.
BrCC1C[n+]2c(SCc3ccccc3)nc3sc4c(c3c2O1)CCCC4 (stereo not drawn)	-23	15	6	2	-14	28	.	.	.
Nc1c2c(nc3sc4c(c13)CCCCC4)CCCC2	30	63*	-1	32	9	67*	79*	39	40
Cn1c(O)c(/C=N/N2CCOCC2)c(=O)n(-c2ccccc2)c1=S	13	8	5	8	0	37*	.	.	.
Fc1ccc(C(OCCN2CCN(CCCc3ccccc3)CC2)c2ccc(F)cc2)cc1	-78	50*	17	-65	-54	.	59*	.	.
COc1ccc(CCn2c(O)c(/C=N/N3CCOCC3)c(=O)[nH]c2=O)cc1OC	12	-3	.	1	5	-4	.	.	.
Oc1ccc(/C=N/NP(=S)(c2ccccc2)c2ccccc2)cc1	26	56*	-22	42	26	23	74*	65*	57*
COC(=O)C1=C(c2c(C)noc2C)C[C@@H]2CC[C@H]1N2C(=O)N1CCc2cc(OC)c(OC)cc2C1	8	13	-18	3	2	.	.	.	.
CCCCn1c(O)c(C(C)=NCCN2CCOCC2)c(=O)[nH]c1=O	3	15	-13	-2	5	11	.	.	.
CN1C(=O)/C(=C\c2ccc(Br)s2)C(=O)NC1=S	.	.	56	.	.	3	.	.	.
Cn1c(=O)cc(OCCCC(=O)N2CCC3(CC2)OCCO3)c2ccccc21	8	10	-17	6	4	-28	.	.	.

Screens as filed in PubChem.
